# Results: PubChem BioAssay (EPA / NIEHS)
# Active and inactive are the calls of the source. Rule for the calls: active = hit-call score of the fitted dose curve at least 0.9, where 1 is the maximum; inactive = score below 0.9.
# Read-out: Alkaline Phosphatase, Placental (ALPP) gene, ALPP (gene 250)
# Assay: LTEA_HepaRG_ALPP: Life Technologies and Expression Analysis (LTEA) Assay for Alkaline Phosphatase, Placental (ALPP) gene using HepaRG (AID 2283468);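 for AC50: ALPP transcript by TaqMan qRT-PCR normalized to ACTB GAPDH and POLR2A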
# Details: mRNA level, 48 h; actives raise or lower the signal
# Experimental: LTEA_HepaRG is a cell based, multiplexed-readout assay that uses HepaRG, a human liver cell line, with measurements taken at 48 hours after chemical dosing on a 96-well plate.LTEA_HepaRG_ALPP is one of 102 assay component(s) measured in the LTEA HepaRG cell culture assay. It is a marker of Cell proliferation, survival, death.Data from the assay component LTEA_HepaRG_ALPP was analyzed into 1 endpoint. This assay endpoint, LTEA_HepaRG_ALPP, was analyzed with bidirectional fitting relative to DMSO as the negative control and baseline of activity. Using a type of inducible reporter, measures of mRNA induction for gain or loss-of-signal activity can be used to understand regulation of transcription factor activity. To generalize the intended target to other relatable targets, this assay endpoint is annotated to the phosphatase intended target family, where the subfamily is Cell proliferation, survival, death.
# A total of 1060 chemcials from the ToxCast library were tested in eight-point concentration-response experiments. Cell culture and cytotoxicity assays were conducted at Thermo Fisher Scientific's Custom Services facility (Madison, WI). A single lot of human HepaRG cells (Thermo Fisher Scientific, Frederick, MD) was used for the cell culture experiments. 96-well format collagen type I coated plates of human HepaRG cells were prepared using established methods. Briefly, cryopreserved HepaRG cells were thawed, plated at a density of approximately 100,000 cells/well in HepaRG Thaw, Plate, and General Purpose media (HPRG770, Thermo Fisher Scientific), and incubated for 48 hours. 0.5% DMSO was selected as vehicle control to balance the requisite need of DMSO in HepaRG cultures to maintain differentiation (for example, baseline metabolism, proportions of hepatocytes vs. cholangiocytes), while enabling further hepatic receptor pathway activation (for example, PXR and CAR) in response to chemical exposure. 48 hours after plating, the culture medium was replaced with HepaRG Serum-Free Incudtion Media. Cells were exposed to each test chemical in duplicate and maintained in CO2 incubators for another 48 hours. Chemical plates were thawed to room temperature and 200x concentrations of treatment groups were prepared. 8-point conentration-reponse curves were made with the highest exposure at 100 uM, followed by half-log dilutions, all in 0.5% DMSO. Each test plate contained variouse controls, induction positive controls (1mM phenobarbital), cytotoxicity positive controls ([…] aflatoxin B1), vehicle controls (0.5% DMSO), and total lysis controls (0.5% DMSO). Cell morphology images were taken using an Essen IncuCyte FLR automated microscope, with six 96-well plates imaged in about 24 minutes. Images were captured and exported and JPEG files. Spent culture media was transfered to black-well plates for the LDH assay, and remaining media was sorted at -80 C for later use. Cells were treated with RLT buffer and frozen until shipped for gene expression analysis. Total RNA was isolated from the cell suspension in 75 uL of Buffer RLT (Qiagen, Germantown, MD 20874) by Quintiles/Expression Analysis (Durham, NC) using a custom isolation procedure. Total RNA from each plate well was transferred to a preamplification plate. Fluidigm's 96.96 Dynamic ArrayTM (Fluidigm, Amsterdam, the Netherlands) technology was used for gene expression analyses by quantitative reverse transcription polymerase chain reaction (qRT-PCR, performed by Quintiles/Expression Analysis, Durham, NC)89. Standard TaqManTM Assays (Applied Biosystems/ThermoFisher Scientific, Foster City, CA) were used to assess the expression of 93 genes selected based on their selectivity and sensitivity to important hepatic receptors known to be modulated by environmental chemicals; importance in human hepatocyte functionality; and hepatotoxicity. […]
SMILES,outcome,AC50
CC(C)(C)C(=O)C(Oc1ccc(Cl)cc1)n1cncn1 (stereo not given),inactive,–
O=C(O)c1c(Cl)ccc2cc(Cl)cnc12,inactive,–
CNC(=O)Oc1cccc2ccccc12,inactive,–
CSC(=O)c1c(C(F)F)nc(C(F)(F)F)c(C(=O)SC)c1CC(C)C,–,49.8 µM (active)
CCOP(=S)(OCC)Oc1nc(Cl)n(C(C)C)n1,inactive,–
N#CN=C1SCCN1Cc1ccc(Cl)nc1,inactive,–
COCC(=O)N(c1c(C)cccc1C)C(C)C(=O)OC (stereo not given),inactive,–
CC(C)=CC1C(C(=O)OCc2coc(Cc3ccccc3)c2)C1(C)C (stereo not given),inactive,–
Nc1cnn(-c2ccccc2)c(=O)c1Cl,inactive,–
N#Cc1c(Cl)cccc1Cl,inactive,–
C=C(C)CN(CC)c1c([N+](=O)[O-])cc(C(F)(F)F)cc1[N+](=O)[O-],inactive,–
CC(C)N1C(=O)c2ccccc2NS1(=O)=O,inactive,–
CC1(C)CON(Cc2ccccc2Cl)C1=O,inactive,–
COP(=S)(OC)SCn1nnc2ccccc2c1=O,inactive,–
CCOP(=O)(OCC)Oc1nc(Cl)c(Cl)cc1Cl,inactive,–
CC(C)Oc1cccc(NC(=O)c2ccccc2C(F)(F)F)c1,inactive,–
Cn1c(-c2ccccc2)cc(-c2ccccc2)[n+]1C,–,50 µM (active)
CCCCOCN(C(=O)CCl)c1c(CC)cccc1CC,inactive,–
COC(=O)c1c(C(F)F)nc(C(F)(F)F)c(C2=NCCS2)c1CC(C)C,inactive,–
O=C(Nc1ccccc1-c1ccc(Cl)cc1)c1cccnc1Cl,inactive,–

SMILES,outcome,AC50
CCCC(=NOCC)C1=C(O)CC(CC(C)SCC)CC1=O (stereo not given),inactive,–
Nc1c(Cl)c(Cl)nc(C(=O)O)c1Cl,inactive,–
COC(=O)NC(=S)Nc1ccccc1NC(=S)NC(=O)OC,inactive,–
COP(=O)(OC)O/C(C)=C/C(=O)N(C)C,inactive,–
CC(C)N1C(=O)N(c2ccccc2)CSC1=NC(C)(C)C,–,78.3 µM (active)
CCN(CC)C(=O)C(C)Oc1cccc2ccccc12 (stereo not given),–,84.3 µM (active)
CN/C(=N\[N+](=O)[O-])NCc1cnc(Cl)s1,inactive,–
COc1cc(OC)nc(NC(=O)NS(=O)(=O)c2ncccc2OCC(F)(F)F)n1,inactive,–
COP(=S)(OC)Oc1ccc([N+](=O)[O-])c(C)c1,inactive,–
CC1(C)CCC(=Cc2ccc(Cl)cc2)C1(O)Cn1cncn1 (stereo not given),inactive,–
COCC(C)N(C(=O)CCl)c1c(C)csc1C (stereo not given),inactive,–
OC(c1ccc(Cl)cc1)(c1ccc(Cl)cc1)C(Cl)(Cl)Cl,inactive,–
CCN(CC)c1nc(C)cc(OP(=S)(OC)OC)n1,inactive,–
CCOc1cc(C(C)(C)C)ccc1C1COC(c2c(F)cccc2F)=N1 (stereo not given),inactive,–
COCc1cnc(C2=NC(C)(C(C)C)C(=O)N2)c(C(=O)O)c1 (stereo not given),inactive,–
O=c1n(Cl)c(=O)n(Cl)c(=O)n1Cl,inactive,–
CCC(C)n1c(=O)[nH]c(C)c(Br)c1=O (stereo not given),inactive,–
CCOc1nc(F)cc2nc(S(=O)(=O)Nc3c(Cl)cccc3Cl)nn12,inactive,–
Clc1nc(Cl)nc(Nc2ccccc2Cl)n1,inactive,–
O=P(O)(O)CCCl,inactive,–
